# Measured values published in PubChem BioAssay.
# Active and inactive are the calls of the source. Unless noted, the rule behind the calls is not given here.
# Tests used:
# [1] = A549 cell viability effects, profiling panel, calcein-AM fluorescence, 48 h, basal (AID 1162); conditions: higher = more signal; note: test concentration not given here
# [2] = adipocyte viability effects, profiling panel, cell-based, 3T3-L1 adipocytes, calcein-AM fluorescence, 48 h, basal (AID 1163); conditions: 3T3-L1 adipocytes viability, higher = more signal; note: test concentration not given here
# [3] = HepG2 cell viability effects, profiling panel, calcein-AM fluorescence, 48 h, basal (AID 1164); conditions: higher = more signal; note: test concentration not given here
# [4] = MM1S cell viability effects, profiling panel, calcein-AM fluorescence, 48 h, basal (AID 1165); conditions: higher = more signal;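 note: viability of MM1S multiple myeloma cells under basal unstimulated conditions; test concentration not given here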
# [5] = basal RPMI8226 viability, no added stimulus, profiling panel, cell-based, calcein-AM fluorescence, 48 h, PK04 Diversity Set (AID 1166); conditions: RPMI8226 myeloma viability, higher = more signal;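 note: cells grown under basal conditions without added stimulus; test concentration not given here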
# [6] = basal HepG2 mitochondrial membrane potential changes, profiling panel, cell-based, JC-1 fluorescence, 24 h, 100 nL compound (AID 1167); conditions: higher = more signal; note: test concentration not given here
# [7] = basal 3T3-L1 adipocyte mitochondrial potential changes, profiling panel, cell-based, JC-1 fluorescence, 3T3-L1 adipocytes, 24 h, 100 nL compound (AID 1168); conditions: JC-1 mitochondrial fluorescence, higher = more signal, called active from +8 up or from −8 down; note: test concentration not given here
# [8] = basal RPMI8226 mitochondrial membrane potential changes, profiling panel, cell-based, JC-1 fluorescence, 24 h, 100 nL compound (AID 1169); conditions: RPMI8226 myeloma, JC-1 mitochondrial potential fluorescence, higher = more signal; note: test concentration not given here
# [9] = basal MM1S mitochondrial membrane potential changes, profiling panel, cell-based, JC-1 fluorescence, 24 h, 100 nL compound (AID 1170); conditions: higher = more signal; note: test concentration not given here
# [10] = A549 lung cancer cell viability effects, profiling panel, resazurin fluorescence, 24 h, PK04 Diversity Set (AID 1171); conditions: higher = more signal, called active from +8 up or from −8 down; note: test concentration not given here
# [11] = HepG2 liver cancer cell viability effects, profiling panel, resazurin fluorescence, 24 h, PK04 Diversity Set (AID 1172); conditions: higher = more signal; note: test concentration not given here
# [12] = basal S. cerevisiae growth modulation, no modifier, primary screen, OD600, strain BY4716, 24 h, basal condition (AID 1173); conditions: OD600, 24 h, higher = more signal, called active from +8 up or from −8 down
# [13] = MM1S myeloma cell viability, profiling panel, resazurin fluorescence, basal, 24 h, PK04 Diversity Set (AID 1174); conditions: higher = more signal, called active from +8 up or from −8 down;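 note: MM1S multiple myeloma cell line; test concentration not given here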
# [14] = target: Dihydroorotate dehydrogenase (quinone), mitochondrial (Plasmodium falciparum (isolate 3D7)) (UniProt Q08210); assay: PfDHODH enzyme inhibitors, primary screen, biochemical, C-terminal His tag, absorbance 600 nm (AID 1175); conditions: DCIP absorbance 600 nm, higher = more signal, called active from +8 up or from −8 down;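 note: recombinant parasite enzyme with a five histidine tag at its C terminus; test concentration not given here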
# Dihydroorotate dehydrogenase (quinone), mitochondrial (Plasmodium falciparum (isolate 3D7)), sequence (Q08210 whole entry, looked up): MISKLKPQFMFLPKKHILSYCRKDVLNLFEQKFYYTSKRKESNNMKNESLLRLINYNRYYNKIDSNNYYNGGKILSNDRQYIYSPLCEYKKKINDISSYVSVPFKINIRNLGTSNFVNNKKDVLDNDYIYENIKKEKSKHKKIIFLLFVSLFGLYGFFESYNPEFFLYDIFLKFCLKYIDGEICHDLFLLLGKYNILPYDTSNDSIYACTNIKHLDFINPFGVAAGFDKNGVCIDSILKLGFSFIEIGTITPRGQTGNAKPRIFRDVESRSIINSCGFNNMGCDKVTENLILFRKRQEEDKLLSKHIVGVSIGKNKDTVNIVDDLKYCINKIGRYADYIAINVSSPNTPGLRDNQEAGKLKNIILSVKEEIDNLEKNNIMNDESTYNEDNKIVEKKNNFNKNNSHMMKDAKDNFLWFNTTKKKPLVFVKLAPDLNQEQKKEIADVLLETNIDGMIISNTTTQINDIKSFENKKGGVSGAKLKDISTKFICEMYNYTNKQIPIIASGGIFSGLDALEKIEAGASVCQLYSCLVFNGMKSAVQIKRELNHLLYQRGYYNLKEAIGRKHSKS
# [15] = P. aeruginosa biofilm formation inhibitors, primary screen, strain PAO1, LB-PBS medium, absorbance 600 nm (AID 1176); note: test concentration not given here; conditions: P. aeruginosa PAO1 growth/biofilm, A600, 12 h; higher = more signal
# [16] = S. cerevisiae RM11-1a growth modifiers, primary screen, strain RM11-1a, OD600, basal, 24 h (AID 1177); conditions: OD600, 24 h, higher = more signal, called active from +8 up or from −8 down;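 note: cultures grown under basal conditions with no added stressor; test concentration not given here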
# [17] = E. coli acrAB mutant growth effects, primary screen, E. coli filamentation inducers, strain DRC39, OD650, 24 h (AID 1178); conditions: higher = more signal, called active from +8 up or from −8 down;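 note: growth measured as culture turbidity by optical density at 650 nm; test concentration not given here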
# [18] = E. coli acrAB mutant growth effects, primary screen, E. coli filamentation inducers, strain DRC39, OD650, 48 h (AID 1179);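 note: screen aims at cell division blockers that make cells filament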; conditions: E. coli DRC39 delta-acrAB growth, higher = more signal, called active from +8 up or from −8 down
# [19] = RPMI8226 myeloma cell viability, profiling panel, resazurin fluorescence, basal, 24 h, PK04 Diversity Set (AID 1180); conditions: higher = more signal;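 note: RPMI8826 multiple myeloma cell line at 5000 cells per well; test concentration not given here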
# [20] = target: E3 ubiquitin-protein ligase XIAP (Homo sapiens) (UniProt P98170); assay: XIAP binders, primary screen, biophysical, small-molecule microarray, fluorescence 635 nm (AID 1181); conditions: small-molecule microarray binding, higher = more signal;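 note: score merges 667 nm emission and signal to noise over triplicate slides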
# E3 ubiquitin-protein ligase XIAP (Homo sapiens), sequence (P98170 whole entry, looked up): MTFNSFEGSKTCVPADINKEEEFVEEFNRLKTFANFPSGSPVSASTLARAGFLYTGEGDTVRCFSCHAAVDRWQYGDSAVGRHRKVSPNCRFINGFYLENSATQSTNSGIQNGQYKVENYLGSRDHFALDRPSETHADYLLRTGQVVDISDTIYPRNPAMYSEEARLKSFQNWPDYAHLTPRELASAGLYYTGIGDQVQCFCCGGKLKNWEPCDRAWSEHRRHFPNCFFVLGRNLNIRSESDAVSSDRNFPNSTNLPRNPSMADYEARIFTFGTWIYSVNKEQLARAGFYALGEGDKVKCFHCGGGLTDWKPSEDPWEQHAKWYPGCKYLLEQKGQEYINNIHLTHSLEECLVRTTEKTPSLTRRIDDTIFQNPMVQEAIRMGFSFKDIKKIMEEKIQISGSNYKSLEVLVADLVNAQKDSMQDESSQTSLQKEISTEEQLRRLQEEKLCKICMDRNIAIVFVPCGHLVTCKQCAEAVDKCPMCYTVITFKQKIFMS
Structure (SMILES),z-score [1],z-score [2],z-score [3],z-score [4],z-score [5],z-score [6],z-score [7],z-score [8],z-score [9],z-score [10],z-score [11],z-score [12],z-score [13],composite z-score [14],z-score [15],z-score [16],z-score [17],z-score [18],z-score [19],composite z-score [20]
CCOC(=O)C[C@H]1[C@H](OC(=O)c2cc3ccccc3oc2=O)[C@@H](NC(=O)c2ccc(-c3ccccc3)cc2)c2cc(OCCCO)ccc2N1C(=O)c1ccccc1,0.182,1.82,0.404,0.172,-0.841,1.27,-0.445 (inactive),-0.337,-0.595,-1.1 (inactive),-0.638,-1.79 (inactive),-0.005 (inactive),-2.74 (inactive),-0.329 (inactive),-0.272 (inactive),-0.466 (inactive),-0.878 (inactive),-0.24,0.164
NCCCCCCNC(=O)[C@@H]1C[C@@H]2C(=O)N[C@@H](CCCCN)C(=O)N2[C@@H]1c1cccc(OCCO)c1,0.892,-0.452,0.514,0.835,0.986,0.0199,0.759 (inactive),-0.639,-0.451,0.551 (inactive),1.1,0.0813 (inactive),0.193 (inactive),0.169 (inactive),-0.931 (inactive),0.58 (inactive),0.398 (inactive),0.756 (inactive),0.685,2.72
O=C(NCC(F)(F)F)[C@@H]1c2ccccc2C(=O)N(Cc2ccccc2C(F)(F)F)[C@H]1c1ccc(CO)cc1,0.215,-0.484,0.0606,0.0756,-0.328,0.277,-1.07 (inactive),0.0161,-0.894,0.456 (inactive),-0.0877,0.0223 (inactive),-0.474 (inactive),-0.184 (inactive),0.292 (inactive),-0.246 (inactive),-0.308 (inactive),0.263 (inactive),-0.853,-0.184
COC(=O)[C@@]1(Cc2ccc(OC)cc2)[C@H]2c3cc(C(=O)N(C)C)n(C[C@H](O)CO)c3C[C@H]2CN1C(=O)c1ccccc1,-0.93,-0.503,-0.285,-1.99,-1.79,0.906,-0.871 (inactive),-0.847,-1.03,-0.816 (inactive),-1.17,1.02 (inactive),-2.31 (inactive),-0.791 (inactive),2.01 (inactive),0.166 (inactive),-1.46 (inactive),-1.11 (inactive),-1.95,0.441
CCCCCCc1nc(C2CC2)cc2c1[Si](C(C)C)(C(C)C)OC2,-0.315,0.865,-0.131,-2.26,-1.92,-1.01,-0.0319 (inactive),-0.651,-0.00829,-0.366 (inactive),-0.621,0.436 (inactive),0.0766 (inactive),-2.54 (inactive),-0.227 (inactive),-0.431 (inactive),-0.423 (inactive),-0.606 (inactive),-0.584,-0.206
COCCCNC(=O)[C@@]1(Cc2ccccc2CN=[N+]=[N-])N=C(c2ccc(OCCCO)cc2)O[C@H]1c1ccccc1,-1.15,0.759,-0.798,-2.93,-4.32,0.331,-0.00801 (inactive),-1.25,-0.69,0.385 (inactive),0.636,0.41 (inactive),-0.88 (inactive),1.22 (inactive),-0.317 (inactive),1.92 (inactive),1.28 (inactive),0.242 (inactive),-1.75,-0.052
C=C(/C(=C/C[C@H](OC(=O)c1ccncc1)c1ccc(CO)o1)c1cc(C(=O)OC)ccc1OC)C(C)C,-0.762,-0.0308,-1.15,-1.26,-0.524,-0.133,-1.63 (inactive),-0.324,-0.251,-0.18 (inactive),-0.154,-0.368 (inactive),-0.797 (inactive),-0.913 (inactive),1.38 (inactive),0.112 (inactive),-0.825 (inactive),-0.655 (inactive),-0.9,-0.124
C=CCN1C(=O)[C@@]2(CCS(=O)(=O)c3ccccc3)N=C(c3ccc(OCCCO)cc3)O[C@H]2c2ccccc21,0.0843,0.473,0.684,-0.786,-2.05,-0.692,1.79 (inactive),-0.995,0.0237,-0.812 (inactive),-0.436,0.698 (inactive),-0.427 (inactive),-0.218 (inactive),0.563 (inactive),1.45 (inactive),-0.0209 (inactive),0.242 (inactive),-2.12,-0.0421
